The values below come from PubChem BioAssay (Tox21).

The source made the active and inactive calls. Where a call stands in place of a potency, no number is given. Calls follow the shape of the dose curve; as a rule, active = well fitted activation curve with a large enough effect in the repeat runs; inconclusive = weak or mixed curves; inactive = flat fitted curve, though single readings scatter.
Potency is read from the fitted curve at half-maximal effect.

Androgen receptor (Homo sapiens), sequence (P10275 whole entry, looked up): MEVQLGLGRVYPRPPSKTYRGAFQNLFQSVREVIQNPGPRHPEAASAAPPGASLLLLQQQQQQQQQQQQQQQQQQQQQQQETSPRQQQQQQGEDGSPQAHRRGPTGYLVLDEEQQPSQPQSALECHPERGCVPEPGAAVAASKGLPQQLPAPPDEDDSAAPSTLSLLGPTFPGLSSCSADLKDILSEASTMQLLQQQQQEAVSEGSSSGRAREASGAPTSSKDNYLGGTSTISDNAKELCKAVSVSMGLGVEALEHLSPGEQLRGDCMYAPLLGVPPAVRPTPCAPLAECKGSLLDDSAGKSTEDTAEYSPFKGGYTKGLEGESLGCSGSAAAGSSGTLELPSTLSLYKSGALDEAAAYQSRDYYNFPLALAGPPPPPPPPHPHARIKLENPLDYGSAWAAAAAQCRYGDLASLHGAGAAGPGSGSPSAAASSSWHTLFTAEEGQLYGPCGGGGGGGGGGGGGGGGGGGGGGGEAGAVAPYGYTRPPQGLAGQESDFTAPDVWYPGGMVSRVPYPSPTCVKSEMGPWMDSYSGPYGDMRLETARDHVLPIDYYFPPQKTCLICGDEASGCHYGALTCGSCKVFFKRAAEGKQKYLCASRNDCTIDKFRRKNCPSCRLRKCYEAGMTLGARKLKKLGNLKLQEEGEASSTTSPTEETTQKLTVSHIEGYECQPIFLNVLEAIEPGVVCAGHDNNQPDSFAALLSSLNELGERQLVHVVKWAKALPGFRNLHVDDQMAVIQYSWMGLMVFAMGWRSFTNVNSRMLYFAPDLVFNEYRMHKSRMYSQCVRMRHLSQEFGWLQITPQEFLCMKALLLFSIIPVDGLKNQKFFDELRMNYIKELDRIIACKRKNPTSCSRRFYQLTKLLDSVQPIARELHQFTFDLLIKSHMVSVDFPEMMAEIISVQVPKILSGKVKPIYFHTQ

The target of the experiment is Androgen receptor (Homo sapiens) (UniProt P10275). Put plainly: qHTS assay to identify small molecule agonists of the androgen receptor (AR) signaling pathway using the MDA cell line (AID 743040; also: nearly all actives have a fitted effect of over 20% in size). The following applies: MDA-kb2 AR-luc cells, MMTV luciferase, 16 h; series mostly up to 70.3 µM. The text has this:
National Center for Advancing Translational Sciences [NCATS]
NIH Chemical Genomics Center [NCGC]
U.S. Environmental Protection Agency [EPA]
National Institutes of Environmental Health Sciences [NIEHS]
National Toxicology Program [NTP]
U.S. Food and Drug Administration [FDA]
Androgen receptor (AR), a nuclear hormone receptor, plays a critical role in AR-dependent prostate cancer and other androgen related diseases. Endocrine disrupting chemicals (EDCs) and their interactions with steroid hormone receptors like AR may cause disruption of normal endocrine function as well as interfere with metabolic homeostasis, reproduction, developmental and behavioral functions. To identify the compounds that activate AR signaling, MDA-kb2 AR-luc cell line (from ATCC, deposited by Wilson et al.) was used to screen the Tox21 10K compound library. MDA-kb2 AR-luc cell line is human breast carcinoma cell line that was stably transfected with a luciferase reporter gene under control of the MMTV promoter containing response elements for both androgen receptor (AR) and glucocorticoid receptor (GR).
Tox21 Assay Protocol Summary:
MDA-kb2 AR-luc cells were dispensed at 3,000 cells/5 uL/well of culture medium into white wall/solid-bottom 1536-well plates using a Multidrop Combi (ThermoFisher Scientific, Waltham, MA) dispenser. After the assay plates were incubated at 37C and 0% CO2 for 5 h, 23 nL of compounds dissolved in DMSO, positive controls or DMSO only was transferred to the assay plate by a Pintool station (Kalypsys, San Diego, CA). The plates were incubated at 37C and 0% CO2 for 16 h. Then 4 uL of ONE-Glo reagent (Promega, Madison, WI) was added to each plate using a Bioraptr Flying Reagent Dispenser (FRD) workstation (Beckman Coulter, Indianapolis, IN, USA) and luminescence was quantified on a ViewLux (PerkinElmer, Shelton, CT) plate reader after 30 min incubation at room temperature.
(In qHTS, concentration-response curves come from the screen itself.)
`Nc1nc2c(c(=O)[nH]1)N(C=O)C(CNc1ccc(C(=O)N[C@@H](CCC(=O)O)C(=O)O)cc1)CN2` (stereo not given in full): the Potency result is “inactive”. For `NC(=S)N=Nc1ccc(NN=C(N)N)cc1` the value was “inactive”. Turning to `CCC(=O)O[C@H]1CC[C@H]2[C@@H]3CCc4cc(O)ccc4[C@H]3CC[C@]12C`, the Potency is 4.73 µM (active).

`C=C[C@]1(C)C[C@@H](OC(=O)CSC(C)(C)CNC(=O)[C@H](N)C(C)C)[C@]2(C)[C@H](C)CC[C@]3(CCC(=O)[C@H]32)[C@@H](C)[C@@H]1O`: the Potency entry is “inactive”. On to `O=C(O)c1cc(N=Nc2ccc(O)c(C(=O)O)c2)ccc1O`, for which the Potency entry was “inactive”. For `COc1cc(C)c(/C=C/C(C)=C/C=C/C(C)=C/C(=O)O)c(C)c1C` the value was “inactive”; for `CC1=C(/C=C/C(C)=C/C=C/C(C)=C/C=C/C=C(C)/C=C/C=C(C)/C=C/C2=C(C)C[C@@H](O)CC2(C)C)C(C)(C)C[C@H](O)C1`, “inactive”; for `CCCCCCCCCCCCCCCCCC(=O)OC[C@@H](O)[C@H]1OC[C@H](O)[C@H]1O`, “inactive”.

For the compound `O=C1C(=O)c2ncccc2-c2cccnc21`, the Potency entry is “inactive”. `O=C(O)CCC/C=C\C[C@@H]1[C@@H](/C=C/[C@@H](O)COc2cccc(Cl)c2)[C@H](O)C[C@@H]1O`: the Potency entry was “inactive”. For `NNc1nnc(Cc2ccncc2)c2ccccc12` the value was “inactive”; for `CCOC(=O)COc1ccc2c(C)c(CCN(CC)CC)c(=O)oc2c1`, “inactive”. On to `C#C[C@]1(O)CC[C@H]2[C@@H]3CCC4=C/C(=N/O)CC[C@@H]4[C@H]3CC[C@@]21CC`, for which the Potency was 0.0335 µM (active). The entry for `CCCCCCCCCCCCCCCC(=O)OC[C@@H](COP(=O)([O-])OCC[N+](C)(C)C)OC(=O)CCCCCCCCCCCCCCC` is “inactive”; for `CC(C)(CO)[C@@H](O)C(=O)NCCCC(=O)O` it is “inactive”. For `O=C(O)c1ccc(NC(=O)[C@H](Cc2ccc(O)cc2)NC(=O)c2ccccc2)cc1` the value was “inactive”; for `O=C(O)c1nc(=O)[nH]c(=O)[nH]1`, “inactive”.

Take `CCN(CC)c1ccc(C(=C2C=CC(=[N+](CC)CC)C=C2)c2ccccc2)cc1`: the Potency entry is “inactive”. In the case of `CC[C@H](C)[C@H]1O[C@]2(CC[C@@H]1C)C[C@@H]1C[C@@H](C/C=C(\C)[C@@H](O[C@H]3C[C@H](OC)[C@@H](O[C@H]4C[C@H](OC)[C@@H](O)[C@H](C)O4)[C@H](C)O3)[C@@H](C)/C=C/C=C3\CO[C@@H]4[C@H](O)C(C)=C[C@@H](C(=O)O1)[C@]34O)O2`, the Potency entry was “inactive”.

On to `O=C(O)c1c(Cl)c(Cl)c(Cl)c(Cl)c1-c1c2cc(I)c(=O)c(I)c-2oc2c(I)c(O)c(I)cc12`, for which the Potency is 13.3 µM (active). The entry for `CCCCOC(=O)C(=O)Nc1cccc(-c2nn[nH]n2)c1` is “inactive”.

Turning to `Cc1cc2nc3c(=O)[nH]c(=O)nc-3n(C[C@H](O)[C@H](O)[C@H](O)COP(=O)(O)OP(=O)(O)OC[C@H]3O[C@@H](n4cnc5c(N)ncnc54)[C@H](O)[C@@H]3O)c2cc1C`, the Potency result was “inactive”.

With `OCC(S)CS` (stereo not given), the Potency entry is “inactive”.

As for `CO[C@@H]1[C@@H](O[C@@H]2O[C@H](C)[C@@H](O[C@H]3C[C@@](C)(O)[C@@H](OC(=O)CC(C)C)[C@H](C)O3)[C@H](N(C)C)[C@H]2O)[C@@H](CC=O)C[C@@H](C)C(=O)/C=C/C2OC2C[C@@H](C)OC(=O)C[C@H]1OC(C)=O` (stereo not given in full), the Potency result is “inactive”. The entry for `CC[N+](C)(C)Cc1ccccc1Br` is “inactive”; for `CN1CCN(CCC=C2c3ccccc3Sc3ccc(S(=O)(=O)N(C)C)cc32)CC1` it is “inactive”. The entry for `CN(C)C(=O)CCSC(SCCC(=O)O)c1cccc(/C=C/c2ccc3ccc(Cl)cc3n2)c1` (stereo not given) is “inactive”. `CN=C1C=CC(=C(c2ccc(N(C)C)cc2)c2ccc(N(C)C)cc2)C=C1`: the Potency entry was “inactive”. On to `O=C(O)c1cccc(/C=C2/C[C@@H]3[C@@H](/C=C/[C@@H](O)C4CCCCC4)[C@H](O)C[C@@H]3O2)c1`, for which the Potency result is “inactive”. The figure for `CC1(C)S[C@@H]2[C@H](NC(=O)[C@H](NC(=O)N3CCN(S(C)(=O)=O)C3=O)c3ccccc3)C(=O)N2[C@H]1C(=O)O` is 29.8 µM (active); for `CO[C@H]1C[C@H](O[C@H]2[C@H](C)[C@@H](O[C@@H]3O[C@H](C)C[C@H](N(C)C)[C@H]3OC(C)=O)[C@@H](C)C[C@]3(CO3)C(=O)[C@H](C)[C@@H](OC(C)=O)[C@@H](C)[C@@H](C)OC(=O)[C@@H]2C)O[C@@H](C)[C@@H]1OC(C)=O` it is “inactive”. The entry for `CN1CCC(CN2c3ccccc3Sc3ccccc32)C1` (stereo not given) is “inactive”.

Regarding `COC(=O)C1=C(C)NC(C)=C(C(=O)O[C@H]2CCN(Cc3ccccc3)C2)[C@H]1c1cccc([N+](=O)[O-])c1`, the Potency result was “inactive”. The entry for `CC(=O)O[C@H]1C(=O)[C@@]2(C)[C@H]([C@H](OC(=O)c3ccccc3)[C@]3(O)C[C@H](OC(=O)[C@H](O)[C@@H](NC(=O)c4ccccc4)c4ccccc4)C(C)=C1C3(C)C)[C@]1(OC(C)=O)CO[C@@H]1C[C@@H]2O` is “inactive”; for `OCC(O)COc1ccc(Cl)cc1` (stereo not given) it is “inactive”. In the case of `C=C1c2c(Cl)ccc(O)c2C(O)=C2C(=O)[C@]3(O)C(O)=C(C(N)=O)C(=O)[C@@H](N(C)C)[C@@H]3[C@@H](O)[C@H]12`, the Potency result was “inactive”. Take `CCN(CC)Cc1cc(Nc2ccnc3cc(Cl)ccc23)ccc1O`: the Potency result is “inactive”. The entry for `O=C(OC[C@H]1O[C@](O)(COC(=O)c2cccnc2)[C@@H](OC(=O)c2cccnc2)[C@@H]1OC(=O)c1cccnc1)c1cccnc1` is “inactive”; for `Cc1cc(C)c(NC(=O)C[C@H](CC(=O)O)c2cccc3ccccc23)c(C(=O)N2CCC3(CCCC3)CC2)c1` it is “inactive”; for `CCCC(=O)N1CCCN(c2nc(N)c3cc(OC)c(OC)cc3n2)CC1` it is “inactive”.
